# MPTP inh: inhibitors of mitochondrial permeability transition pore. 360,000 compounds, 1.4% hits. AID 602449. isolated mouse mitochondria, Ca2+ swelling absorbance, 30 min. inhibition, % at 10 µM;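 active = inhibition of 50% or more, scaled per plate between neutral and stimulator controls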;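 note: 0% = DMSO wells given calcium and 100% = 1 mM EGTA wells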
# Calb FLC: C. albicans growth modulation with fluconazole; C. albicans CaCi-2 (fluconazole-resistant clinical isolate) + fluconazole, Alamar Blue growth, 48 h; growth inhibition, % (test concentration not listed); 300,000 compounds, 0.57% hits;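 active = growth inhibition above about 58% in most replicates, limit read from the data, passing the limit was not always enough; inconclusive = exactly half the replicates above a set limit; inactive = most replicates below a set limit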;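 note: all wells also contain fluconazole at 8 µg/ml as a sub-toxic cotreatment; 0% = median of DMSO wells and 100% = median of geldanamycin control wells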
# CSC inhib: cancer stem cell inhibition; inhibition, % at 7.5 µM; 300,000 compounds, 1.1% hits; cancer stem cell-like cells viability, luminescence; in the data active = inhibition above about 75%; inconclusive = no clear call, values can overlap the other calls; tested in HMLE shEcad cells
# Beta cell apopt: beta cell apoptosis inhibition | INS-1E cytokine-induced death, ATP luminescence, 48 h; percent of positive-control rescue, neutral wells zero | protection from apoptosis, % (concentration not given with the values) | 300,000 compounds, 0.8% hits | AID 435005;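 active = Every replicate reaches about 75%, or at least half do and their mean reaches it too, limit read from the data; inconclusive = At least half of replicates reach the limit but their mean does not; inactive = Under half of replicates reach the limit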;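 note: 0% = cytokine-treated negative control wells and 100% = positive control rescue; higher means more ATP so stronger rescue from cytokine killing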
# Mdm2-MdmX inh: disrupts the human Mdm2-MdmX interaction | O15151+Q00987 | SaOS-2 split-luciferase Mdm2/MdmX complementation, luminescence | inhibition, % at 8 µM | 330,000 compounds, 3% hits;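 active = inhibition of at least 50% at 8 µM in the primary screen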
# Target sequence (O15151 whole entry, looked up): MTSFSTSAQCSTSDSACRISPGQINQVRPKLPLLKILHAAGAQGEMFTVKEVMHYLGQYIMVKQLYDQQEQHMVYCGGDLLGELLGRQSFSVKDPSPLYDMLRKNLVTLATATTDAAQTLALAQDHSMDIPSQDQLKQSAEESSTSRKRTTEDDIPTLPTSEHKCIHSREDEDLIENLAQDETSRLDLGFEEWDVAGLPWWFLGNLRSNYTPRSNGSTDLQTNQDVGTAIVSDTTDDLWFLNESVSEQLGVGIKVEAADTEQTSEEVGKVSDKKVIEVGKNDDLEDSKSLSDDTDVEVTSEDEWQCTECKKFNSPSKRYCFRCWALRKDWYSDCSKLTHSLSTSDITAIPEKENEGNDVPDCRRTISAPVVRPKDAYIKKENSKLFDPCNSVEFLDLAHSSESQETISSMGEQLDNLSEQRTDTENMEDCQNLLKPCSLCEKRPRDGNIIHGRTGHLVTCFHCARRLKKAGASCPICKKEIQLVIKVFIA
# Target sequence (Q00987 whole entry, looked up): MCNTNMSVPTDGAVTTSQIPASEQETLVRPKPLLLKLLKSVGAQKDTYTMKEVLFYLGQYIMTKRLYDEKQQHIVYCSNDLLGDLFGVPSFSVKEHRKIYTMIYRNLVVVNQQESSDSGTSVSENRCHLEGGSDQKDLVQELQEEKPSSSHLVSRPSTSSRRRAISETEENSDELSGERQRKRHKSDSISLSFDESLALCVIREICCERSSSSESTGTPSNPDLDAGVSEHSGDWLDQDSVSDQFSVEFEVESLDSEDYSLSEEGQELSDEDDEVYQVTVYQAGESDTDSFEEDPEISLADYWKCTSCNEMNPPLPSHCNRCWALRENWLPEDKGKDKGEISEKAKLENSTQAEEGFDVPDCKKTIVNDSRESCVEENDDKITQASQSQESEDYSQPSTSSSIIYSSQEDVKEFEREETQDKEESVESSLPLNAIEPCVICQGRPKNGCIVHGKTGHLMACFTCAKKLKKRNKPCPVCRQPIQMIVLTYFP
# An asterisk follows results filed as active; ? = inconclusive; · = no result given. Compounds with a hit are over-represented: about 4.8% of the library has one in this group of screens.
SMILES,MPTP inh,Calb FLC,CSC inhib,Beta cell apopt,Mdm2-MdmX inh
O=C(Nc1ccc(O)cc1)c1ccc(NC(=O)c2cccs2)cc1,-0.8,4.4,84.5*,-4.8,-13.1
C/C(Sc1nnc(Cc2ccccc2)o1)=C(\O)c1ccccc1,-2.4,·,·,·,·
N#CC1=C(N)Oc2cc(N)ccc2C1c1cccc(Br)c1 (stereo unspecified),1.2,-4.2,82.4*,3.1,42.0
O=C(CSc1nc(NS(=O)(=O)c2ccccc2)cc(=O)[nH]1)Nc1ccc(Cl)cc1,2.4,·,·,·,·
Cc1ccc2nc(-c3ccc(-c4cccc(Cl)c4)cc3)c(NCc3ccccc3)n2c1,3.2,-1.7,91.1*,121.1*,-16.7
O=c1c2cc(NC(=S)N3CCCCCC3)ccc2nc2n1CCCCC2,-3.6,?,10.7,-6.2,9.8
Cc1cc(C(=O)N/N=C/c2cc(Cl)cc([N+](=O)[O-])c2O)c2ccccc2n1,7.3,79.2*,45.0,5.1,19.7
O=C1c2cccc3c(O)ccc(c23)C(=O)N1Cc1ccccc1,13.6,99.5*,20.2,-0.8,9.4
Cc1ccc(C2C3CSCC=C3C(C#N)=C(N)C2(C#N)C#N)cc1 (stereo unspecified),0.0,89.8*,6.1,-5.0,-0.1
Cc1cc(C)cc(-n2ncc3c2CCCC3NC(=O)c2cc(C)n(C)n2)c1 (stereo unspecified),1.1,13.7,-3.5,3.7,14.8
O=C(NNC(=O)c1cccc(S(=O)(=O)Nc2ccccc2F)c1)c1ccncc1,-0.7,·,·,·,·
COCCNc1nc2c(-c3cccc(C(F)(F)F)c3)nnn2c2ccccc12,1.3,-4.7,-1.3,1.2,39.6
N=c1c(C(=O)NC2CCCCC2)cc2c(=O)n3ccccc3nc2n1Cc1cccnc1,0.7,-4.9,2.9,11.3,-4.2
CC(C)(C)c1cc(NCc2ccccn2)n2ncc(-c3ccccc3)c2n1,-4.3,8.4,77.8*,·,48.3
COc1ccc2c(c1)-c1c(sn(-c3ccccc3)c1=S)C(C)(C)N2,1.5,?,-7.2,0.2,31.0
O=S(=O)(NCC1CCCO1)c1ccc(S(=O)(=O)N(Cc2ccc(F)cc2)Cc2ccccn2)cc1 (stereo unspecified),-0.3,1.2,3.9,-2.8,-14.1
C/C(=N\NC(=O)C1CCCC1)c1ccc(Cl)c(Cl)c1,1.1,112.3*,10.0,5.0,-31.0
O=C(/C=C/c1ccc2c(c1)OCO2)NCCSCc1cccc(Cl)c1,-17.4,-55.7,102.2*,-0.5,15.5
COc1ccc(Cc2c(C3CCCCC3)nc3ccc(Cl)cn23)c(C)c1,4.1,·,·,·,·
O=C(NCc1ccc(F)cc1)C(c1ccccc1)N(CC1CCCO1)C(=O)Cn1nnc2ccccc21 (stereo unspecified),-0.3,91.6*,·,-8.5,-96.5
COC(=O)[C@@]12C[C@@H](CC(=O)N3CCCC3)C(=O)N(CCc3ccc(OC)c(OC)c3)C1=CCC(C)(C)C2,12.2,·,·,·,·
S=C(NCCCc1cnc[nH]1)NCCCN(Cc1ccc(Cl)cc1)c1ccc(Br)cn1,0.4,·,·,·,·
CCC(CC)C(=O)Nc1cc([N+](=O)[O-])ccc1F,1.7,-13.9,-9.1,-9.5,10.9
CCN(CC)c1ccc(/C=N/NC(=O)c2ccoc2C)c(O)c1,4.4,-1.8,43.3,100.5*,39.0
Cc1nn(-c2ccc([N+](=O)[O-])cc2)c2c1C(c1ccc(OC(F)F)cc1)N1C(=N2)C(=O)Nc2ccccc21 (stereo unspecified),-1.1,86.8*,19.9,38.7,42.9
SMILES,MPTP inh,Calb FLC,CSC inhib,Beta cell apopt,Mdm2-MdmX inh
O=C(Nc1nnc(-c2cccs2)o1)c1cccc(F)c1,-1.5,87.5*,23.6,-0.7,24.9
NC(=O)c1ccc(Nc2nnc(-c3ccc(O)cc3)c3ccccc23)cc1,-0.5,85.5*,1.9,-3.0,-8.4
COc1ccc(C(=O)c2c(-c3ccc(OC)cc3)oc3ccc(-c4cc(OC)c(OC)c(OC)c4)cc23)cc1,-0.1,3.3,5.5,1.0,23.4
CC(C)CCNc1nc(-c2ccco2)c2c(c1C#N)CCCC2,-0.1,0.2,79.8*,-6.1,30.1
COc1cccc(C2/C(=C(/O)c3ccc(C)cc3)C(=O)C(=O)N2Cc2ccco2)c1 (stereo unspecified),9.1,93.9*,0.2,-2.9,11.9
CC1(C(=O)Nc2ccc3c(c2)OCCO3)CN(S(C)(=O)=O)CC(=O)N1CCc1ccccc1 (stereo unspecified),1.5,·,·,·,·
Cc1cccc(C)c1-n1nnnc1C(c1ccnc2ccccc12)N1CCN(C(=O)OC(C)(C)C)CC1 (stereo unspecified),-0.1,·,·,·,·
Cc1nn(Cc2ccc(Cl)c(Cl)c2)c(C)c1NC(=O)c1cc(-c2ccc3c(c2)OCO3)on1,6.3,-12.4,80.6*,18.7,33.7
CCCCCCCCN1C(=O)[C@H](CC(=O)NCc2cccc3ccccc23)C[C@@]2(C(=O)OCC)CCCC=C12,-0.8,·,·,·,·
CNc1cccc(-c2cccc(C(=O)N3CCOCC3)c2)n1,0.4,·,·,·,·
COCc1cc(CN2CCN(C)CC2)c(O)c2ncccc12,-1.7,107.5*,24.7,23.8,7.5
CC(C)(C)c1nnc(NC(=O)CCS(=O)(=O)c2ccccc2)s1,2.0,93.3*,-0.3,·,26.4
O=C(/C=C/c1cccc([N+](=O)[O-])c1)c1ccc([N+](=O)[O-])o1,-1.5,1.8,42.0,133.5*,·
Cn1nc([N+](=O)[O-])nc1Sc1cccc2cccnc12,1.7,-1.1,-6.6,94.2*,4.6
Nc1c(Cl)ncnc1N/N=C/c1ccccn1,·,·,102.0*,118.6*,·
Cc1ccc(C)c(NC(=S)NNC(=O)c2csc(C(C)C)c2)c1,6.5,92.4*,1.4,-4.2,-29.8
Cc1cc(C)nc(NC(=NCCc2c[nH]c3ccccc23)NC(=O)Nc2ccc(Cl)cc2)n1,2.9,3.1,97.0*,20.4,39.3
Cc1ccc(-n2c3nc(=O)[nH]c(=O)c-3cc3cc([N+](=O)[O-])ccc32)cc1C,3.9,-79.7,83.7*,14.3,40.2
CCOC(=O)c1cnc(-n2nc(C)cc2C)nc1Nc1ccc(O)cc1,6.6,-2.6,-15.1,118.6*,14.9
COC(=O)[C@H](CO)N1C(=O)[C@@H]2[C@H](C1=O)C1C=C[C@H]2C1,0.3,·,·,·,·
O=c1[nH]c(=O)n(C2C[C@H](O)[C@@H](CO)O2)cc1C(F)(F)F (stereo partly specified),0.4,·,75.7*,6.7,31.0
Cc1ccc(F)cc1NC(=O)C1C2CCC(O2)C1C(=O)O (stereo unspecified),-0.1,-6.9,11.9,-1.8,12.8
CCCOC(=O)c1c(-c2ccc(OC)cc2)oc2ccc(-c3ccc(OC)nc3)cc12,1.1,-11.6,7.4,15.7,21.5
CCOc1ncccc1C(=O)NNC(=O)c1ccc(NS(=O)(=O)c2cccs2)cc1,-0.4,-10.2,-12.4,7.9,32.5
CC(C)N1CCc2c(sc(NC(=O)c3nc4ccccc4s3)c2C(N)=O)C1,-1.2,119.3*,-3.0,4.1,14.0
Cc1ccc(N(C(=O)c2csnn2)C(C(=O)NC2CCCCC2)c2cccnc2)c(C)c1 (stereo unspecified),-0.3,-8.6,-1.3,-1.8,24.2
COc1ccc(Cl)cc1Cn1c(C)c(C(=O)NCc2ccc3c(c2)OCCO3)sc1=O,-0.9,·,·,·,·
O=C1C2CCCN2C(=S)N1c1ccc(Cl)cc1 (stereo unspecified),-1.4,2.5,-17.4,·,20.1
N#Cc1c(NC(=O)CSc2nnc(-c3ccncc3)n2CC2CCCO2)sc2c1CCCC2 (stereo unspecified),1.4,8.4,-0.3,4.1,21.9
Cc1ccc(-n2nnnc2-c2cnc(N3CCCC3)nc2C(F)(F)F)cc1,-1.2,4.4,-1.5,-5.3,1.4

# Source: PubChem BioAssay
